High-throughput results from PubChem BioAssay.
APOBEC3G inh = APOBEC3G DNA deaminase inhibitors, primary screen, biochemical, fluorescence, single-stranded DNA substrate, uHTS | hit rate 0.28% among 330,000 | AID 493012, 2011 | recombinant A3G, ssDNA deamination FAM/TAMRA fluorescence | inhibition, % at 20 µM | DNA dC->dU-editing enzyme APOBEC-3G (Homo sapiens), Q9HC16;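 active = inhibition of at least 40% at 20 µM, with no more than 30% in the related APOBEC3A deaminase screen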
ADAM17 inh = ADAM17 inhibitors, primary screen, biochemical, QFRET; Disintegrin and metalloproteinase domain-containing protein 17 (Homo sapiens), P78536; AID 720648, 2013; hit rate 0.83% among 370,000; inhibition, % at 6.95 µM; recombinant ADAM17, EDANS/DABCYL FRET peptide cleavage;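 active = inhibition above the mean of compounds lying between control limits plus 3 SD, set per campaign, cut at about 8.5% in these data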
Target sequence (P78536 215-824 limits assumed): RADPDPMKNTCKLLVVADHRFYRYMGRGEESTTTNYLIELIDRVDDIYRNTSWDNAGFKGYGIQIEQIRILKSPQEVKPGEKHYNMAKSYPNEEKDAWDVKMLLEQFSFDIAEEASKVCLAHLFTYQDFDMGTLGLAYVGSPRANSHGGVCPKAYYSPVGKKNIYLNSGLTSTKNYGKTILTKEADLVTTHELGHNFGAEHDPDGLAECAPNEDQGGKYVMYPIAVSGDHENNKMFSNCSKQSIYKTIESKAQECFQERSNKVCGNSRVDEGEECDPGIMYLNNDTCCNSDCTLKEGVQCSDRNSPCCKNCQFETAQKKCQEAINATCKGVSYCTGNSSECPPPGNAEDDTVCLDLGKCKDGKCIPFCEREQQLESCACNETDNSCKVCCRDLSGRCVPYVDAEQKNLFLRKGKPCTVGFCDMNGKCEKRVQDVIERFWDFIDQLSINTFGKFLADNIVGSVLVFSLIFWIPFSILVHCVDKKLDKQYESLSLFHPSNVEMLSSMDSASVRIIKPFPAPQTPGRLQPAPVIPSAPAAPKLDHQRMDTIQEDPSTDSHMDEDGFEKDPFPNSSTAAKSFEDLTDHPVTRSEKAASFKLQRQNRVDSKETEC
CendR NRP1 mod = modulators of CendR peptide binding to NRP-1, primary screen, biochemical, fluorescence polarization, uHTS; Neuropilin-1 (Homo sapiens), O14786; inhibition, % at 25 µM; FAM-RPARPAR peptide binding to NRP-1; hit rate 0.85% among 360,000;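 active = inhibition or corrected inhibition above about 18%, plus a signal ratio from 0.5 to 1.5, limit read from the data, passing the limit was not always enough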
ADAM10 inh = human ADAM10 inhibitors, primary screen, biochemical, QFRET, HTS. inhibition, % at 7 µM. hit rate 0.62% among 370,000. recombinant ADAM10, EDANS/DABCYL FRET peptide cleavage, 3 h. AID 720582, 2013. Disintegrin and metalloproteinase domain-containing protein 10 (Homo sapiens), O14672;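 active = inhibition above a per-campaign cutoff equal to the mean of compounds falling between control-based bounds plus 3 SD, cut at about 20% in these data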
APOBEC3A inh = APOBEC3A ssDNA deaminase inhibitors, primary screen, selectivity assay for APOBEC3G inhibitor project, biochemical, FAM/TAMRA oligo cleavage fluorescence | DNA dC->dU-editing enzyme APOBEC-3A (Homo sapiens), P31941 | recombinant A3A, FAM/TAMRA ssDNA deamination fluorescence | inhibition, % at 20 µM | hit rate 0.41% among 330,000 | AID 493011, 2011;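 active = at least 40% inhibition at 20 µM here, with at most 30% in a related deaminase screen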
Numbers stand for hits; i = inactive; nt = no result given. This is a sample that favours compounds with a hit; in the whole collection about 2.4% have one here.

SMILES | APOBEC3G inh | ADAM17 inh | CendR NRP1 mod | ADAM10 inh | APOBEC3A inh
O=C(NC1CCCCN(Cc2ccc(Cl)cc2)C1=O)c1ccccc1-c1ccc(Cl)c(Cl)c1 (stereo not given) | nt | i | nt | i | nt
COc1ccccc1NS(=O)(=O)c1ccc(C)c(C(=O)Nc2ccc(S(=O)(=O)Nc3onc(C)c3C)cc2)c1 | nt | i | 32.7 | i | nt
NC(CCc1ccccc1)c1csc(NC(=O)Nc2cccc(C(F)(F)F)c2)n1 (stereo not given) | nt | i | i | i | nt
CCCN(CCC)CCN1CCN(C(=O)[C@H](CCc2ccccc2)NC(=O)[C@H]2O[C@@H](n3cnc4c(N)ncnc43)[C@H](O)[C@@H]2O)CC1 | nt | i | nt | i | nt
CCCCNC(=O)C[C@H]1C[C@@]2(C(=O)OC)C(=C[C@H](C(C)(C)C)O[C@@H]2C)N(Cc2ccc3c(c2)OCO3)C1=O | nt | i | nt | i | nt
CCCC(=O)OC12CCCN(C1)/C(=C/c1ccc(C#N)cc1)C2 (stereo not given) | nt | i | nt | i | nt
CCCCSC(=S)NC1CCS(=O)(=O)C1 (stereo not given) | i | i | 25 | i | i
CCOc1ccc(C(=O)CSc2nnc(SCc3ccc(Cl)cc3)s2)cc1 | nt | i | nt | i | nt
O=C(CCn1c(=O)c2cccn2c2cccnc21)NCc1cccc(Cl)c1 | i | i | 27.0 | i | i
O=[N+]([O-])c1cc(/C=N/n2c(-c3cccnc3)n[nH]c2=S)ccc1Cl | i | i | i | i | i
CC1CCN(C(=O)CSc2nncn2C)CC1 | i | i | 48 | i | i
COc1ccccc1C(=O)Nc1ccc(Oc2nnc(-c3ccc(C)cc3)c3ccccc23)cc1 | i | i | i | i | i
CN1C(=O)c2oc3ccccc3c(=O)c2C1c1cccnc1 (stereo not given) | i | i | i | i | i
CC(C)C[C@H](NC(=O)c1nc[nH]c1C(=O)N[C@@H](CC(C)C)C(=O)OC(C)(C)C)C(=O)OC(C)(C)C | i | 9.5 | i | i | i
Cc1[nH][nH]c(=O)c1N=Nc1ccccc1Cl | i | i | i | i | i
OCC1CCCN(C(=S)Nc2ccc(OC(F)F)cc2)C1 (stereo not given) | i | i | i | i | i
O=C(C(=O)N1CCN(S(=O)(=O)c2ccc(F)cc2)CC1)c1cccc(C(F)(F)F)c1 | nt | i | nt | i | nt
COc1ccc(N=C2C(=Nc3ccc(OC)cc3)N(c3ccc(N(C)C)cc3)C(=S)N2c2ccc(OC)cc2)cc1 | i | i | 26 | i | i
O=C(CSc1nccn1Cc1ccc(F)cc1)NC1CCCCC1 | nt | i | 24.8 | i | nt
OCC1CCCN(C(=S)Nc2ccc(Nc3ccccc3)cc2)C1 (stereo not given) | i | i | 33 | i | i
COc1ccc(C(NC(=O)C(C)(C)C)NC(=O)C(C)(C)C)cc1 | i | i | 20 | i | i
COc1cccc(N(C(=O)Cn2nnc(-c3ccc(C)cc3)n2)C(C(=O)NC(C)(C)C)c2c[nH]c3ccccc23)c1 (stereo not given) | i | 12 | i | 23 | i
COCCn1c(SCC(=O)Nc2ccccc2OC)nc2ccccc2c1=O | i | i | i | i | i
Cn1c(=O)oc2cc(S(=O)(=O)N3CCN(C(=O)C4CCCO4)CC3)ccc21 (stereo not given) | nt | i | nt | i | nt
Cc1cc(N2CCCC2=O)ccc1S(=O)(=O)NC1CCCCC1 | i | i | 21 | i | i
SMILES | APOBEC3G inh | ADAM17 inh | CendR NRP1 mod | ADAM10 inh | APOBEC3A inh
O=C(/C=C/[C@H]1O[C@@H](n2cnc3c(NC(=O)c4ccccc4)ncnc32)[C@H](O)[C@@H]1O)NCc1cccs1 | nt | i | 18.4 | i | nt
COc1ccc(-n2nc(C(=O)NCC(=O)NC3CCCCC3)c3ccccc3c2=O)c(OC)c1 | i | i | i | i | i
COc1ccc(-n2nc(C(=O)NCC(=O)NC3CCCCCC3)c3ccccc3c2=O)c(OC)c1 | i | i | 19 | i | i
CC[C@@]12C(=O)N(c3ccc(OC)cc3)C(=O)N1[C@H](c1cccc(C)c1)[C@@H]1C(=O)N(Cc3ccccc3)C(=O)[C@@H]12 | i | nt | 35 | nt | i
COc1ccc(NC(=O)c2ccccc2[N+](=O)[O-])cc1 | i | i | i | i | i
COc1ccc(C(=O)c2cnc(/N=C/N(C)C)s2)cc1 | i | i | 31.5 | i | i
NC(=O)CSc1ncc(-c2ccccc2)[nH]1 | i | i | i | i | i
O=C(CN(Cc1ccco1)S(=O)(=O)c1ccccc1)N/N=C/c1ccccc1C(=O)O | i | i | i | i | i
C/C(=N/NC(=O)CN1CCN(Cc2ccccc2Cl)CC1)c1cccc(O)c1 | nt | i | nt | i | nt
O=[N+]([O-])c1ccc(-c2nc3ccc([N+](=O)[O-])cc3[nH]2)cc1 | i | i | 36 | i | i
CCOc1cc(C(=O)N2CCC(CC3CC(c4ccccc4)=NO3)(C(=O)NCc3ccc(OC)cc3)CC2)cc(OCC)c1OCC (stereo not given) | i | i | 45 | i | i
O=C1C2C(CC3c4ccccc4CCN32)CN1c1ccccc1 (stereo not given) | nt | i | nt | i | nt
Cn1c(=O)c(=O)n(C)c2cc(S(=O)(=O)N3CCN(Cc4ccc(F)cc4)CC3)ccc21 | nt | i | nt | i | nt
C[C@H](O)[C@@H]1C(=O)N2CCc3c([nH]c4cccc(-c5ccccc5)c34)[C@@H]2C[C@@H]1N(C)C(=O)OCc1ccccc1 | nt | i | nt | i | nt
CCCCCCCCCOC(=O)C1N2C(=O)[C@@H](NC(=O)COc3ccccc3)[C@H]2SC1(C)C (stereo not given in full) | i | i | 21.9 | i | i
CCOC(=O)c1c(=O)n(O)c2ccc(OC)cc2[n+]1[O-] | i | i | 25.2 | i | i
CCCCCCCCCCCCN1[C@@H](CC(C)=O)c2cc(C(F)(F)F)ccc2S1(=O)=O | i | i | i | i | i
Cc1cc(C)cc(N(CCC(=O)O)S(=O)(=O)c2ccc3ccccc3c2)c1 | i | i | 42 | i | i
CCOc1cc(NC(=S)NCC2CCCO2)c(OCC)cc1NC(=O)c1ccc(OC)cc1 (stereo not given) | i | i | i | i | i
Cc1ccc(S(=O)(=O)N2CCCCC2C(=O)O)s1 (stereo not given) | i | i | 46 | i | i
CCOC(=O)Cn1cc(CN2C(C(=O)OC)CN(C3CCCC3)CCS2(=O)=O)nn1 (stereo not given) | nt | i | nt | i | nt
Cc1nc2ccccc2n1-c1ccccc1 | i | i | i | i | i
CC(C)(C)OC(=O)[C@H](CCCCN)NC(=O)c1[nH]cnc1C(=O)N[C@@H](Cc1ccccc1)C(=O)OCc1ccccc1 | i | nt | 28 | nt | i
COC(=O)[C@]12C[C@H](CC(=O)NCc3ccc(OC)c(OC)c3)C(=O)N(CCC3=CCCCC3)C1=C[C@H](C(C)C)O[C@@H]2C1CC1 | nt | i | nt | i | nt
